Laboratory results as given in PubChem BioAssay (EPA / NIEHS).
Calls of active or inactive are those of the source. Rule for the calls: active = hit-call score of the fitted dose curve at least 0.9, where 1 is the maximum; inactive = score below 0.9.

Columns and labels:
[1] = ATG_CRE_CIS: Attagene CIS-FACTORIAL HepG2 Assay for human cAMP Responsive Element (CRE) binding protein 3 (AID 2282926); settings: HepG2 CRE cis-reporter, Attagene multiplexed mRNA; actives raise or lower the signal
Summary of the method: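 Readout: fluorescently labelled reporter transcripts resolved by capillary electrophoresis after RT-PCR, taken 24 h post-dosing in transfected HepG2. Endogenous transcription factor activity drives each cis-element reporter; gain or loss of signal fitted relative to DMSO control.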

[2] = target: CCAAT/enhancer-binding protein beta (Homo sapiens) (UniProt P17676); experiment: ATG_C_EBP_CIS: Attagene CIS-FACTORIAL HepG2 Assay for human CCAAT/Enhancer Binding Protein (C/EBP) beta (AID 2282927); settings: HepG2 Attagene cis-factorial transcription factor reporter; actives raise or lower the signal
Summary of the method: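 Endogenous C/EBPb-driven reporter transcripts measured in transfected human HepG2 cells at 24 h via RT-PCR and capillary electrophoresis of labelled fragments. Activity fitted in both directions relative to DMSO baseline.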

[3] = ATG_CMV_CIS: Attagene CIS-FACTORIAL HepG2 Assay for human CMV (Internal Marker) (AID 2282928); settings: HepG2 CMV promoter reporter, transcription factor profiling; actives raise or lower the signal;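 note: endpoint acts as a background internal control marker rather than a target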
Summary of the method: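 Reporter transcripts from transfected HepG2 cells are isolated after 24 h of chemical dosing, reverse-transcribed and amplified. Fragments labeled with 6-FAM are cut with HpaI and quantified by capillary electrophoresis; DMSO defines baseline.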

[4] = ATG_DR4_LXR_CIS: Attagene CIS-FACTORIAL HepG2 Assay for human Liver X Receptor (LXR), DR4 submotif (AID 2282929); settings: HepG2 Attagene DR4 cis-reporter, mRNA transcription; actives raise or lower the signal
Summary of the method: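 The endpoint is DR4-element-driven reporter transcripts after 24 h chemical exposure of transfected HepG2 cells. These were measured via RT-PCR and capillary electrophoresis, and gain or loss of signal was fitted relative to DMSO controls.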

[5] = target: Aryl hydrocarbon receptor (Homo sapiens) (UniProt P35869); experiment: ATG_Ahr_CIS: Attagene CIS-FACTORIAL HepG2 Assay for human Aryl Hydrocarbon Receptor (Ahr) (AID 2282930); settings: HepG2 AhR cis-factorial reporter transcription; actives raise or lower the signal
Summary of the method: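 Reporter mRNA levels, quantified by RT-PCR and fluorescent capillary electrophoresis, reflect endogenous AhR transcriptional activity in HepG2 cells carrying transfected cis-promoter reporter constructs. Readout at 24 h post-dose; gain or loss fitted against DMSO baseline.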

[6] = ATG_AP_1_CIS: Attagene CIS-FACTORIAL HepG2 Assay for human Activator Protein 1 (AP-1) (AID 2282931); settings: HepG2 Attagene cis-factorial AP-1 reporter mRNA; actives raise or lower the signal
Summary of the method: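 Readout is reporter transcript level from endogenous transcription factor activity, quantified by RT-PCR with fluorescent primer extension and capillary electrophoresis. Transiently transfected HepG2 cells, 24 h exposure. Curves fitted both directions versus DMSO.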

[7] = ATG_AP_2_CIS: Attagene CIS-FACTORIAL HepG2 Assay for human Activator Protein 2 (AP-2) (AID 2282932); settings: HepG2 AP-2 cis-reporter, Attagene transcription factor profiling; actives raise or lower the signal
Summary of the method: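 Transiently transfected HepG2 cells are exposed to chemical for 24 h. Reporter transcripts are then measured as fluorescence following RT-PCR and capillary separation, and gain- or loss-of-signal is fitted relative to DMSO.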

[8] = target: Retinoic acid receptor alpha (Homo sapiens) (UniProt P10276); experiment: ATG_DR5_RAR_CIS: Attagene CIS-FACTORIAL HepG2 Assay for human Retinoic Acid Receptor Alpha (RARE), DR5 submotif (AID 2282934); settings: HepG2 Attagene cis-factorial RARE DR5 reporter, mRNA; actives raise or lower the signal
Summary of the method: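 Reporter transcripts from a DR5-regulated unit, measured via RT-PCR plus capillary electrophoresis, reflect endogenous RAR activity in transiently transfected human HepG2 liver cells. Exposure lasted 24 h; gain or loss of signal scored against DMSO.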

[9] = target: Transcription factor E2F1 (Homo sapiens) (UniProt Q01094); experiment: ATG_E2F_CIS: Attagene CIS-FACTORIAL HepG2 Assay for human E2F Transcription Factor 1 (AID 2282935); settings: HepG2 Attagene cis-reporter, E2F reporter RNA transcripts; actives raise or lower the signal
Summary of the method: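 Fluorescent RT-PCR products, digested with HpaI for 2 h at 37 C, are separated by capillary electrophoresis. Source RNA comes from transfected HepG2 cultures treated for 24 h.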

[10] = ATG_E_Box_CIS: Attagene CIS-FACTORIAL HepG2 Assay for human Enhancer Box (E-box) (AID 2282936); settings: HepG2 E-box cis-reporter transcription, actives raise or lower the signal
Summary of the method: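 Fluorescent reporter fragments separated by capillary electrophoresis gave the signal; mRNA came from HepG2 cells transfected with cis-element reporters and treated 24 h. Curves fitted bidirectionally relative to DMSO controls.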

[11] = ATG_M_61_CIS: Attagene CIS-FACTORIAL HepG2 Assay for M61 Transcription Factor (Internal Marker) (AID 2282937); settings: HepG2 Attagene CIS-FACTORIAL M61 internal marker reporter; actives raise or lower the signal
Summary of the method: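 Readout is reporter mRNA by RT-PCR, fluorescent primer extension and capillary electrophoresis, with gain or loss fitted relative to DMSO. Transfected HepG2 cells carrying endogenous-TF-driven cis reporters were exposed to chemicals for 24 hours.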

[12] = ATG_M_19_CIS: Attagene CIS-FACTORIAL HepG2 Assay for M19 Transcription Factor (Internal Marker) (AID 2282939); settings: HepG2 Attagene CIS-FACTORIAL M19 internal marker reporter; actives raise or lower the signal
Summary of the method: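 In this multiplexed cell assay, transiently transfected HepG2 reporter units report endogenous transcription-factor activity; after 24 hours of treatment, labelled reporter cDNA fragments are quantified by capillary electrophoresis and fitted bidirectionally against DMSO.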

[13] = target: Hepatocyte nuclear factor 3-beta (Homo sapiens) (UniProt Q9Y261); experiment: ATG_FoxA2_CIS: Attagene CIS-FACTORIAL HepG2 Assay for human Forkhead box A2 (FOXA2) (AID 2282942); settings: HepG2 cis-reporter transcription factor activity, 24 h; actives raise or lower the signal
Summary of the method: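 Endogenous transcription factor activity is captured via cis-element-driven reporter transcripts in transfected HepG2. Total RNA taken at 24 h post-dosing; labelled RT-PCR products resolved by capillary electrophoresis. Gain or loss fitted versus DMSO.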

[14] = ATG_FoxO_CIS: Attagene CIS-FACTORIAL HepG2 Assay for human Forkhead box O (FoxO) (AID 2282943); settings: HepG2 Attagene cis-reporter, FoxO element, mRNA; actives raise or lower the signal
Summary of the method: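 Endogenous transcription factor activity read from multiplexed cis-promoter reporter transcripts in transiently transfected HepG2, 24 h after dosing. Reporter RNA measured via RT-PCR plus capillary electrophoresis of FAM-labeled products; gain or loss relative to DMSO.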

[15] = ATG_GATA_CIS: Attagene CIS-FACTORIAL HepG2 Assay for human GATA Binding Protein (AID 2282944); settings: HepG2 GATA cis-element reporter, Attagene multiplex mRNA; actives raise or lower the signal
Summary of the method: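 Measures endogenous transcription factor-driven reporter mRNA in HepG2 cells transiently carrying cis-regulated constructs. 24 h dosing; RNA via oligo(dT) reverse transcription, PCR, HpaI digestion, capillary electrophoresis; fitted relative to DMSO.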

[16] = ATG_GLI_CIS: Attagene CIS-FACTORIAL HepG2 Assay for human Zinc Finger Protein GLI1 (AID 2282945); settings: HepG2, Attagene cis-factorial reporter mRNA, GLI element; actives raise or lower the signal
Summary of the method: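 Bidirectional curve fits relative to DMSO, using reporter mRNA levels from RT-PCR plus capillary electrophoresis. Cells were HepG2 transiently carrying cis-regulated reporter constructs, harvested 24 h after dosing.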

[17] = ATG_EGR_CIS: Attagene CIS-FACTORIAL HepG2 Assay for human Early Growth Response 1 (EGR1) (AID 2282938); settings: HepG2 Attagene CIS-FACTORIAL EGR reporter mRNA; actives raise or lower the signal
Summary of the method: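 After 24 h compound exposure, RNA from reporter-transfected HepG2 cells was reverse-transcribed, PCR-amplified, fluorescently labelled and resolved by capillary electrophoresis. EGR1 reporter transcript changes, up or down, were fitted against DMSO, reflecting endogenous transcription-factor activity.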

[18] = ATG_Ets_CIS: Attagene CIS-FACTORIAL HepG2 Assay for human Erythroblast Transformation Specific (ETS) (AID 2282941); settings: HepG2 ETS cis-reporter transcription, actives raise or lower the signal
Summary of the method: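 Bidirectional fit versus DMSO of reporter mRNA signal, detected by RT-PCR and capillary electrophoresis in HepG2 cells transiently transfected with cis-element reporters and dosed 24 h.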

[19] = ATG_BRE_CIS: Attagene CIS-FACTORIAL HepG2 Assay for human Bone Morphogenetic Protein (BMP) Response Element (BRE) (AID 2282933); settings: HepG2 BMP response element reporter, Attagene transcription factor profiling; actives raise or lower the signal
Summary of the method: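 After a 24 h chemical treatment, transiently transfected HepG2 cells were lysed for RNA; reporter transcripts were quantified by fluorescent RT-PCR and capillary electrophoresis, normalised to DMSO.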

Measured: outcome

Sequence of Aryl hydrocarbon receptor (Homo sapiens) (P35869 whole entry, looked up): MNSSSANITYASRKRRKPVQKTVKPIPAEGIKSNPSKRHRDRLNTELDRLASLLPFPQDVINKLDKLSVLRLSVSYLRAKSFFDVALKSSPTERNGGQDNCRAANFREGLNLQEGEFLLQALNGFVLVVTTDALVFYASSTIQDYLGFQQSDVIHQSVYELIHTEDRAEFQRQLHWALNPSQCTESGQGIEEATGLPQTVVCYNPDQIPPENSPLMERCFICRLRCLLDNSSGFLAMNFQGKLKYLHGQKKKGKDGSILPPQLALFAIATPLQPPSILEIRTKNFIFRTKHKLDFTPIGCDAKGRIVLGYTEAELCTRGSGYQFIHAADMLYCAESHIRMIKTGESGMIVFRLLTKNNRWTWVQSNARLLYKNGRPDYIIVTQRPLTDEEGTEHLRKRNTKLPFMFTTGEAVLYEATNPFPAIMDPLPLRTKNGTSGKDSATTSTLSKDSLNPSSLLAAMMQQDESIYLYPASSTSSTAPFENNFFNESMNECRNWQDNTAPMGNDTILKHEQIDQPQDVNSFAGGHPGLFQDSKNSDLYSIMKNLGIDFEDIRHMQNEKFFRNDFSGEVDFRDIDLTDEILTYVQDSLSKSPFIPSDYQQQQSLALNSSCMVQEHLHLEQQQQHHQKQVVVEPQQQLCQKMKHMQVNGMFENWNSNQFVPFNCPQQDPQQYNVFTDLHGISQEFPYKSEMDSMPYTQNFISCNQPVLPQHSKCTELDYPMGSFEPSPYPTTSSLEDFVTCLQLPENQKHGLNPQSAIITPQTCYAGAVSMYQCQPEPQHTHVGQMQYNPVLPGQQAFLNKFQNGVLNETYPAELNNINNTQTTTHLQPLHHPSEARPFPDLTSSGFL
Sequence of Hepatocyte nuclear factor 3-beta (Homo sapiens) (Q9Y261 whole entry, looked up): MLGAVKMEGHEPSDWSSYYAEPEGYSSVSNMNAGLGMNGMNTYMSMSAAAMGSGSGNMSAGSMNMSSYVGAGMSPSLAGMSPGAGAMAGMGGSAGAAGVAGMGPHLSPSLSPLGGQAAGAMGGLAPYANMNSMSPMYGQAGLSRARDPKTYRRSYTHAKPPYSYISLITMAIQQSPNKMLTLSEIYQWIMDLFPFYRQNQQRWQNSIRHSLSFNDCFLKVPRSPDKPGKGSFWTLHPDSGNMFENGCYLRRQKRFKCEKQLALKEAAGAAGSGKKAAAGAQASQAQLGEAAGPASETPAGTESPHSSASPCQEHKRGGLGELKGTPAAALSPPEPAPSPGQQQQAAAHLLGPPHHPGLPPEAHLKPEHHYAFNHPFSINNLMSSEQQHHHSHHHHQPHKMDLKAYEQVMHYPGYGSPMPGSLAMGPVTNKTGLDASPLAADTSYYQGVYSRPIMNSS
Sequence of CCAAT/enhancer-binding protein beta (Homo sapiens) (P17676 whole entry, looked up, the tested form may be a part): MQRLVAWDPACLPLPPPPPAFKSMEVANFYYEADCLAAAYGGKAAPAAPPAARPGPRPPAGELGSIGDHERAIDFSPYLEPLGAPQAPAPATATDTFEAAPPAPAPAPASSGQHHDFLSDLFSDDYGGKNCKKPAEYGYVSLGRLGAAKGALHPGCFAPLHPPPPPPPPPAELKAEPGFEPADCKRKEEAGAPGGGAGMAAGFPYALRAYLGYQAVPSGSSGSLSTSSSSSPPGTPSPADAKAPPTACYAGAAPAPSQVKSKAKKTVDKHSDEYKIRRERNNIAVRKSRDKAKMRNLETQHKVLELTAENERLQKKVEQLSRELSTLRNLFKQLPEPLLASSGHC
Sequence of Transcription factor E2F1 (Homo sapiens) (Q01094 whole entry, looked up): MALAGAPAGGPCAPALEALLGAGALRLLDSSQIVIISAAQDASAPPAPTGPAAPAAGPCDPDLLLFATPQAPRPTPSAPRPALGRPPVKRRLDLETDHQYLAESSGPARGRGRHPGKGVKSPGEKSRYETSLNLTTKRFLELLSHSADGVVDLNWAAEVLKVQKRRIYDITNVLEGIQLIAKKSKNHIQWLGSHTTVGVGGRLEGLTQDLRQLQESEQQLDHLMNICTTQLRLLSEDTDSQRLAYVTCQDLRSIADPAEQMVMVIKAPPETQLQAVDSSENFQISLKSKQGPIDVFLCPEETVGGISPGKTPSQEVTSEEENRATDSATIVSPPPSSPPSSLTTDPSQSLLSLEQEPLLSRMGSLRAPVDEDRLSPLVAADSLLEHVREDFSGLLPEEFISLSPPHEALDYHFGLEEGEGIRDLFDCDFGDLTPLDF
Sequence of Retinoic acid receptor alpha (Homo sapiens) (P10276 whole entry, looked up): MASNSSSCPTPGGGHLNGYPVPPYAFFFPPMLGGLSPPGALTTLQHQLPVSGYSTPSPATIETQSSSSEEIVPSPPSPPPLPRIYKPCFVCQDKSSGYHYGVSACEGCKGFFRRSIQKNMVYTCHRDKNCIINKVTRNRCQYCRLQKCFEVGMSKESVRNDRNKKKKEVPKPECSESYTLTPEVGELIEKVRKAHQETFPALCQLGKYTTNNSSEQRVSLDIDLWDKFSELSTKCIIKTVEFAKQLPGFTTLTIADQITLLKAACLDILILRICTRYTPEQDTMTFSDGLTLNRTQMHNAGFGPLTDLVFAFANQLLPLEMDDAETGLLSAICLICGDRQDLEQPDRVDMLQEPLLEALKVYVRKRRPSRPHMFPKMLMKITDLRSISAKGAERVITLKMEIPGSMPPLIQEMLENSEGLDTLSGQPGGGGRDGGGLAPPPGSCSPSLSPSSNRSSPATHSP

O=c1oc(=O)c2cc3c(=O)oc(=O)c3cc12
not listed: [17] | [18] | [19]
inactive: all other assays above

O=C[C@H](O)[C@H](O)[C@H](O)CO
not listed: [15] | [19]
inactive: all other assays above

O=C(Oc1ccccc1)c1ccc(O)cc1
not listed: [9] | [19]
inactive: all other assays above

C=C(C)C(=O)OCCOC(=O)CC(C)=O
not listed: [8] | [19]
inactive: all other assays above

COc1ccc(O)cc1
not listed: [8] | [10]
inactive: all other assays above

Cc1ccc(C(=O)O)o1
not listed: [8] | [9] | [13]
inactive: all other assays above

O=C(O)c1cccc([N+](=O)[O-])c1
not listed: [8] | [10] | [13]
inactive: all other assays above

Sc1nc(S)nc(S)n1
not listed: [8] | [19]
inactive: all other assays above
